The record followed here is PubChem BioAssay (NCI).

Assay [1] in a line: NCI Yeast Anticancer Drug Screen. Data for the rad50 strain (AID 155).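 Also: 0% = growth of vehicle-only cultures of the same strain.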 The following applies: S. cerevisiae rad50 strain growth inhibition, stronger effect = higher value. In outline: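 DNA repair mutant yeast, compound exposure, growth read-out; inhibition is taken relative to vehicle.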
Assay [2] is described as follows: NCI Yeast Anticancer Drug Screen. Data for the mec2-1 strain (AID 157). The following applies: S. cerevisiae mec2-1 strain, stronger effect = higher value. The procedure, abridged: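 Yeast mec2-1 mutant treated with compound. Readout: growth inhibition vs vehicle controls.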
Assay [3] is described as follows: NCI Yeast Anticancer Drug Screen. Data for the sgs1 mgt1 strain (AID 161).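 Also: 0% = growth of cultures given vehicle only.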 The note with it: S. cerevisiae sgs1 mgt1 strain, stronger effect = higher value. In outline: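 Mutant yeast exposed to compound; growth scored against vehicle-only wells.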
The nature of assay [4]: NCI Yeast Anticancer Drug Screen. Data for the cln2 rad14 strain (AID 165).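 Also: 0% = growth equal to vehicle treated cultures.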 The following applies: S. cerevisiae cln2 rad14 strain, stronger effect = higher value. In outline:
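cln2 rad14 yeast strain; compound exposure; growth inhibition read vs vehicle controls.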

A short description of assay [5]: NCI Yeast Anticancer Drug Screen. Data for the bub3 strain (AID 167). The note with it: S. cerevisiae bub3 mutant strain, stronger effect = higher value. In outline:
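In this screen, a yeast mutant lacking normal mitotic checkpoint function is challenged with compound. Relative growth versus vehicle gives the inhibition value.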

Assay [6] is described as follows: NCI Yeast Anticancer Drug Screen. Data for the mlh1 rad18 strain (AID 175). The following applies: S. cerevisiae mlh1 rad18 strain growth inhibition, stronger effect = higher value. The procedure, abridged:
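Yeast w/ defined DNA-repair lesions; compound exposure; growth vs vehicle controls → % inhibition.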

The mark [7] stands for this setting: at 5.0 µM (retest, dose inferred, filed as 0.5).
[8] abbreviates: at 50.0 µM (retest, dose inferred, filed as 5.0).

This is part of a sample that, as a whole, favours compounds with a hit. Of some 79,000 tested, about 15% had one in any assay. A number with no mark means an inactive call. The source made the active and inactive calls. Rule as the data show it: active = growth inhibition above about 70%; inactive = the rest.

Take `O=C1C(Cl)=C(Cl)C(=C2C(Cl)=C(Cl)C(=O)C(Cl)=C2Cl)C(Cl)=C1Cl`: the growth inhibition in assay [1] (setting [7]) was 98% (active); in assay [1] (setting [8]), 99% (active); in assay [1] (at 50.0 µM), 99.5% (active); in assay [2] (setting [7]), 97% (active); in assay [2] (setting [8]), 100% (active); in assay [2] (at 50.0 µM), 99.6% (active). For the same molecule, the growth inhibition in assay [3] (setting [7]) was 91% (active); in assay [3] (setting [8]), 99% (active); in assay [3] (at 50.0 µM), 99.5% (active); in assay [4] (setting [7]) it was 99% (active); in assay [4] (setting [8]), 99% (active); in assay [4] (at 50.0 µM), 99% (active). Also, the growth inhibition was 79% (active) in assay [5] (setting [7]); 98% (active) in assay [5] (setting [8]); 99.5% (active) in assay [5] (at 50.0 µM); 97% (active) in assay [6] (setting [7]); 99% (active) in assay [6] (setting [8]); 99.4% (active) in assay [6] (at 50.0 µM).
With `CC1(C(=O)O)CCC2(C)CCC3(C)C(=CC(=O)C4C5(C)CCC(O)C(C)(C)C5CCC43C)C2C1` (configuration not stated), the growth inhibition in assay [1] (setting [7]) is 12%; in assay [1] (setting [8]) it was 61%; in assay [1] (at 50.0 µM), 52.4%; in assay [2] (setting [7]), 23%; in assay [2] (setting [8]), 78% (active); in assay [2] (at 50.0 µM) it was 64.8%. The growth inhibition in assay [3] (setting [7]) was 10%; in assay [3] (setting [8]), 74% (active); in assay [3] (at 50.0 µM), 65%; in assay [4] (setting [7]), 30%; in assay [4] (setting [8]), 84% (active); in assay [4] (at 50.0 µM) it was 75.7% (active). For the same molecule, the growth inhibition was 29% in assay [5] (setting [7]); 78% (active) in assay [5] (setting [8]); 60.5% in assay [5] (at 50.0 µM); 18% in assay [6] (setting [7]); 80% (active) in assay [6] (setting [8]); 71.3% (active) in assay [6] (at 50.0 µM).
On to `Nn1c2ccccc2c2ccccc21`, for which the growth inhibition in assay [1] (setting [7]) is -106%; in assay [1] (setting [8]), -52%; in assay [1] (at 50.0 µM), 35%; in assay [2] (setting [7]), -44%; in assay [2] (setting [8]), -53%; in assay [2] (at 50.0 µM), 11.8%. The growth inhibition was -32% in assay [3] (setting [7]); -25% in assay [3] (setting [8]); 8.1% in assay [3] (at 50.0 µM); -54% in assay [4] (setting [7]); -77% in assay [4] (setting [8]); 12% in assay [4] (at 50.0 µM). For the same molecule, the growth inhibition is -72% in assay [5] (setting [7]); -80% in assay [5] (setting [8]); -6% in assay [5] (at 50.0 µM); -78% in assay [6] (setting [7]); 6% in assay [6] (setting [8]); 75.1% (active) in assay [6] (at 50.0 µM).
Consider `COc1cccc2nc3c(C(=O)NCCN(C)C)cccc3cc12`, for which the growth inhibition in assay [1] (setting [7]) was 60%; in assay [1] (setting [8]) it was 94% (active); in assay [1] (at 50.0 µM), 81.7% (active); in assay [2] (setting [7]) it was 15%; in assay [2] (setting [8]), 43%; in assay [2] (at 50.0 µM), 15.9%. The growth inhibition in assay [3] (setting [7]) was 24%; in assay [3] (setting [8]), 56%; in assay [3] (at 50.0 µM), 10.4%; in assay [4] (setting [7]), 15%; in assay [4] (setting [8]), 49%; in assay [4] (at 50.0 µM), -7.1%. The growth inhibition in assay [5] (setting [7]) is 22%; in assay [5] (setting [8]), 47%; in assay [5] (at 50.0 µM) it was -50.6%; in assay [6] (setting [7]), 24%; in assay [6] (setting [8]), 65%; in assay [6] (at 50.0 µM), 0.05%.
For `O=C(CC(=O)c1ccccc1)CC(O)(c1ccccc1)c1ccccc1`, the growth inhibition in assay [1] (setting [7]) was 30%; in assay [1] (setting [8]), 90% (active); in assay [1] (at 50.0 µM) it was 84.9% (active); in assay [2] (setting [7]), 32%; in assay [2] (setting [8]), 94% (active); in assay [2] (at 50.0 µM) it was 89.1% (active). Also, the growth inhibition in assay [3] (setting [7]) was 26%; in assay [3] (setting [8]), 89% (active); in assay [3] (at 50.0 µM) it was 89.7% (active); in assay [4] (setting [7]), 27%; in assay [4] (setting [8]) it was 72% (active); in assay [4] (at 50.0 µM) it was 87.6% (active). Moreover, the growth inhibition was 42% in assay [5] (setting [7]); 94% (active) in assay [5] (setting [8]); 87.9% (active) in assay [5] (at 50.0 µM); 42% in assay [6] (setting [7]); 88% (active) in assay [6] (setting [8]); 86.5% (active) in assay [6] (at 50.0 µM).
In the case of `CN(C)c1ccc(C(c2ccc(N(C)C)cc2)c2cccc([N+](=O)[O-])c2)cc1`, the growth inhibition in assay [1] (setting [7]) is -2%; in assay [1] (setting [8]) it was -3%; in assay [1] (at 50.0 µM), -11.2%; in assay [2] (setting [7]), -3%; in assay [2] (setting [8]) it was -13%; in assay [2] (at 50.0 µM) it was 0.2%. The growth inhibition in assay [3] (setting [7]) was -2%; in assay [3] (setting [8]), -1%; in assay [3] (at 50.0 µM), -2.45%; in assay [4] (setting [7]) it was -8%; in assay [4] (setting [8]), -33%; in assay [4] (at 50.0 µM), 14.9%. Besides, the growth inhibition in assay [5] (setting [7]) was 43%; in assay [5] (setting [8]), 26%; in assay [5] (at 50.0 µM), 50.1%; in assay [6] (setting [7]), -2%; in assay [6] (setting [8]), -12%; in assay [6] (at 50.0 µM) it was 7.9%.
`CN(C)CCC(/C=C/c1ccccc1)=N\Nc1ccc(Cl)cc1`: the growth inhibition in assay [1] (setting [7]) is 27%; in assay [1] (setting [8]) it was 99% (active); in assay [1] (at 50.0 µM), 99.2% (active); in assay [2] (setting [7]), 17%; in assay [2] (setting [8]), 99% (active); in assay [2] (at 50.0 µM), 99% (active). In addition, the growth inhibition in assay [3] (setting [7]) is 56%; in assay [3] (setting [8]), 100% (active); in assay [3] (at 50.0 µM), 99.1% (active); in assay [4] (setting [7]), 12%; in assay [4] (setting [8]) it was 99% (active); in assay [4] (at 50.0 µM), 99.2% (active). Further, the growth inhibition in assay [5] (setting [7]) was 46%; in assay [5] (setting [8]), 99% (active); in assay [5] (at 50.0 µM), 99.3% (active); in assay [6] (setting [7]) it was 42%; in assay [6] (setting [8]), 99% (active); in assay [6] (at 50.0 µM), 85.3% (active).
On to `O=C(O)Cc1cccc2cc3c(ccc4ccccc43)cc12`, for which the growth inhibition is 15% in assay [1] (setting [7]); 34% in assay [1] (setting [8]); 47.7% in assay [1] (at 50.0 µM); 8% in assay [2] (setting [7]); 32% in assay [2] (setting [8]); 91% (active) in assay [2] (at 50.0 µM). Also, the growth inhibition in assay [3] (setting [7]) was 11%; in assay [3] (setting [8]), 47%; in assay [3] (at 50.0 µM), 10.1%; in assay [4] (setting [7]) it was -2%; in assay [4] (setting [8]), 44%; in assay [4] (at 50.0 µM), 96.6% (active). In addition, the growth inhibition in assay [5] (setting [7]) was 2%; in assay [5] (setting [8]), 42%; in assay [5] (at 50.0 µM) it was 93.3% (active); in assay [6] (setting [7]), 8%; in assay [6] (setting [8]), 44%; in assay [6] (at 50.0 µM), 96.7% (active).
On to `COc1ccc(C(C)=O)c(OC(=O)c2ccccc2)c1OC(=O)c1ccccc1`, for which the growth inhibition in assay [1] (setting [7]) is -22%; in assay [1] (setting [8]) it was 9%; in assay [1] (at 50.0 µM), 5.05%; in assay [2] (setting [7]) it was -1%; in assay [2] (setting [8]), 7%; in assay [2] (at 50.0 µM) it was 10.2%. The growth inhibition in assay [3] (setting [7]) was -21%; in assay [3] (setting [8]), -10%; in assay [3] (at 50.0 µM), -12.1%; in assay [4] (setting [7]), 2%; in assay [4] (setting [8]), 11%; in assay [4] (at 50.0 µM) it was -3%. In addition, the growth inhibition in assay [5] (setting [7]) is -10%; in assay [5] (setting [8]), -1%; in assay [5] (at 50.0 µM), 1.15%; in assay [6] (setting [7]), -1%; in assay [6] (setting [8]), 4%; in assay [6] (at 50.0 µM), -0.9%.
